Screens deposited in PubChem BioAssay by National Center for Advancing Translational Sciences (NCATS).
NPR1 antag: Natriuretic polypeptide receptor (hNpr1) antagonism - Primary qHTS; 76,000 tested, 1.6% active; Potency, µM (series often up to 46.3 µM), hits mostly inhibitors; HEK293 hNpr1 GloSensor cGMP, ANP-stimulated luminescence; AID 1347048, 2019; Atrial natriuretic peptide receptor 1 (Homo sapiens), P16066; calls by dose curve; note: nearly all actives have a fitted effect of over 60% in size
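Compound pre-incubated 30 min at room temperature on GloSensor-loaded HEK293 cells stably carrying hNpr1 and the pGS-40F cGMP biosensor. Stimulation uses hNppA at 0.1 nM final; luminescence is taken at baseline and 20 min post-agonist.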
HEK cytotox: Cytotoxic Profiling in HEK 293 Cell Line of Diverse Libraries Using Quantitative High-Throughput Screening. AID 1345083, 2018. HEK 293 viability, ATP luminescence (CellTiter-Glo), 48-72 h. Potency, µM (top dose mostly 115 µM), usual class: inhibitors. 94,000 tested, 6.6% active; note: nearly all actives have a fitted effect of over 60% in size
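HEK 293 cells at 250 cells/well were exposed to compounds by pintool transfer for 48 or 72 hr at 37 degree Celsius, 5% CO2. Viability was read as ATP-coupled luminescence with CellTiter-Glo after 10 min at room temperature.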
Luciferase inh: Firefly luciferase inhibition profiling of diverse chemical library using quantitative high-throughput screening; AID 1347043, 2019; Potency, µM (top dose mostly 115 µM), most hits filed as inhibitors; 76,000 tested, 2.5% active; purified P. pyralis luciferase, luminescence, biochemical; note: nearly all actives have a fitted effect of over 65% in size
Target sequence (P08659 whole entry, looked up): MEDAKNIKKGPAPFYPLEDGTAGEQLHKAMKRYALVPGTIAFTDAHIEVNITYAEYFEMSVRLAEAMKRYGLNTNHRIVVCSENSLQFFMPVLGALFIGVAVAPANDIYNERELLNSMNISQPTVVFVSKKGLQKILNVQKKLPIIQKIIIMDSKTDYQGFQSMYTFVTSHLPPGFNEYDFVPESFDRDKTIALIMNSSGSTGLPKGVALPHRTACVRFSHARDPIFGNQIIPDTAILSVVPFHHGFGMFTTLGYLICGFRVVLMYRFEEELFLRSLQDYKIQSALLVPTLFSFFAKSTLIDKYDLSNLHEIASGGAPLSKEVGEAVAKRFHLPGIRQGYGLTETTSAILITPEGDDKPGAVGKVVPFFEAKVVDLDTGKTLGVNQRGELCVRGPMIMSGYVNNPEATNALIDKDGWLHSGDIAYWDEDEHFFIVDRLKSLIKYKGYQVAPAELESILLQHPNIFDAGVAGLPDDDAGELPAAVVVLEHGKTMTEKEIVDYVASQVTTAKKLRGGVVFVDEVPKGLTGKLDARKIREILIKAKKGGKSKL
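Purified P. pyralis luciferase (10nM final) in 50mM Tris acetate pH 7.5, 10mM Mg acetate, 0.01% Tween-20, 0.05% BSA with 10uM D-luciferin and 10uM ATP. Compounds titrated qHTS. Luminescence imaged on CCD.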
NIH3T3 tox: Cytotoxic Profiling in NIH 3T3 Cell Line of Diverse Libraries Using Quantitative High-Throughput Screening | NIH 3T3 viability, CellTiter-Glo ATP luminescence, 48-72 h | Potency, µM (series often up to 96.7 µM), actives largely listed as inhibitors | 94,000 tested, 4.3% active; note: nearly all actives have a fitted effect of over 55% in size
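Cytotoxicity was measured by CellTiter-Glo ATP luminescence after 48 or 72 h compound exposure at 37 °C. Mouse NIH 3T3 fibroblasts were seeded at 400 cells/well and dosed by 23 nL pin transfer.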
Hits are given with their value; n = inactive; u = inconclusive; x = no result shown; ! = a repeat was not active. Hits are enriched below; roughly 11% of the tested compounds scored in any of these assays. Unless noted, calls come from the whole dose curve; as a rule, active = well fitted curve in the direction sought with a large enough effect; inconclusive = small, poorly fitted or top-dose-only effect, or another doubt; inactive = no such curve, though single readings can be large; an effect the other way counts as inactive or inconclusive.

SMILES	NPR1 antag	HEK cytotox	Luciferase inh	NIH3T3 tox
CCc1c(C(=O)N2CCC3(CC2)c2ccccc2CC3O)csc1C (stereo not drawn)	n	u	n	n
COc1cc(NC(=O)c2ccc3c(c2)N(C)C2CCCCN2C3=O)cc(OC)c1OC (stereo not drawn)	n	u	n	31.6µM
Cc1noc2c(N3CCOCC3)cc(-c3ccsc3)nc12	n	u	n	28.2µM
CC(=O)Nc1ccc(CN2C[C@@H](F)[C@@H](OCc3nc4cc(C)c(C)cc4[nH]3)C2)cc1	n	u	n	u
CS(=O)(=O)N(Cc1cccnc1)C1CN(C(=O)Nc2ccc3c(c2)OCCO3)C1	n	n	35.5µM	n
Cn1ccnc1CN1CCN(c2nccc(-c3ccccn3)n2)CC1	n	n	n	n
Cc1nn2c(c1-c1ccccc1-c1ccccc1)N(C(=O)Cc1ccc3c(c1)OCO3)CCC2	n	u	n	u
CN1CCN(C(=O)c2cc3n(n2)CC(c2ccc(Br)cc2)OC3)CC1 (stereo not drawn)	n	40µM	n	u
Cn1ccnc1-c1cn(CC2(c3ccccc3F)CCCC2)nn1	n	u	n	u
O=C(N[C@H]1CCN2C(=O)c3ccccc3NC(=O)[C@H]12)c1cnccn1	n	n	n	n
CS(=O)(=O)N1CCC(OC2CCN(C(=O)Nc3ccccc3C(F)(F)F)CC2)CC1	n	n	n	n
Cc1nnc([C@H]2CCN(Cc3ccccc3)C2)o1	n	n	n	n
Cc1cccc2nc(C(=O)N3CCC4(CC3)CC(c3ccccc3)CN(C)C4)cn12 (stereo not drawn)	n	u	n	n
Cc1cc(-c2cc3c(nc2-c2ccccc2)nc(C(=O)NCCN(C)C)n3C)ccn1	n	n	n	u
CC(C)C(=O)N1CCCC2(COc3ccccc3[S+](=O)([O-])N2)C1 (stereo not drawn)	x	n	x	n
Cc1cc(C)cc(-c2ccc(CN3CCCC3C(=O)NC(C)C)cc2)c1 (stereo not drawn)	x	50µM	x	u
CN1C[C@H](NCc2cccc(Cl)c2)CCC[C@@H](C(=O)NCc2cc(F)cc(F)c2)CC1=O	n	45µM	n	u
O=C1N(CCc2ccccc2)c2ccccc2C12CCN(Cc1ccncc1)C2 (stereo not drawn)	u	35µM	n	35µM!
COc1cccc(-c2cc(C(=O)NC3CCC3)c3cnn(C)c3n2)c1	x	79µM	x	u
O=C(Nc1ccccc1Cl)N1CCCC2(C1)Nc1cccnc1NC2=NC1CCCC1 (stereo not drawn)	n	u	n	45µM
Cc1cccc(NC(=O)c2ccc3c(c2)N(C)C2CCCCCN2C3=O)c1 (stereo not drawn)	n	u	35.5µM	u
COc1ccccc1-c1nc2cnccn2c1NCCC(=O)N1CCc2ccccc21	n	20µM	n	u
COc1ccc(-c2nc(C)nc3c2CCN(CCC(C)C)CC3)cc1	n	n	n	n
COc1ccccc1-c1cn2c(n1)CO[C@@H](CNCc1ccc(F)c(F)c1)C2	n	u	n	u
Cc1cc(Cl)ccc1NC(=O)c1cnc(-c2ccccc2)nc1-c1ccncc1	u	44.7µM	n	20µM
SMILES	NPR1 antag	HEK cytotox	Luciferase inh	NIH3T3 tox
CN1C[C@H](C(=O)Nc2ccccc2)C[C@H]1c1cccc(C(F)(F)F)c1	n	79µM	n	45µM
CC1=C[C@@H](CNS(=O)(=O)c2ccccc2)[C@H](C(C)C)C[C@H]1CC(=O)NCCN(C)C	n	u	n	u
Cn1ccnc1C(=O)N1CCC(Cc2ccc(CCC(=O)N3CCCC3)cc2)CC1	x	39.8µM	x	u
Cn1nccc1C(=O)N1CCC(Oc2ccccc2)C1 (stereo not drawn)	n	n	n	n
CCS(=O)(=O)Nc1ccc(-c2nc(C3CCOC3)no2)cc1 (stereo not drawn)	n	n	n	n
COC1CCN(C(=O)Cc2c[nH]c3ncc(-c4cnn(C)c4)cc23)CC1	n	u	n	45µM
O=[S+]([O-])(c1ccccc1)N1CCCC2(CC(c3cccc(C(F)(F)F)c3)=NO2)C1 (stereo not drawn)	x	u	x	n
Cc1cc2cc(-c3c(C)noc3C)nc(Nc3ccccc3)c2o1	n	u	n	31.6µM
CCn1cc(Cl)c(C(=O)N2CCc3c(nc4cc(-c5ccccc5)[nH]n4c3=O)C2)n1	n	n	u	n
O=C(N1CCC[C@H]1c1nc(-c2ccccc2Cl)no1)C1(c2ccccc2)CC1	n	u	22µM	u
Cc1nc2n(n1)CCN(C(=O)c1ccc(Cl)cc1)C2	x	n	x	n
O=C(NC1CCCCC1)c1cnc2c(c1)N([S+](=O)([O-])c1cccnc1)CCC2	n	n	n	89µM
CN1CCCCCC(O)c2cc(C(=O)N3CCN(c4ccc(F)cc4)CC3)ccc21 (stereo not drawn)	n	45µM	n	u
O=C(N[C@H]1CCN2C(=O)c3cc(-c4ccc(Cl)cc4)ccc3NC(=O)[C@H]12)c1cnccn1	n	79µM	n	u
O=C(C1CCCC1)N1CC2(CCN(CC3CCCCC3)C2)Cc2ccccc21 (stereo not drawn)	x	u	x	32µM
CN1CCC(N[C@H]2C[C@@H](Cc3cc(CN(C)Cc4ccccc4)on3)C2(C)C)CC1	n	40µM	n	28µM
O=C(NCCc1ccccc1)c1ccc2oc(-c3ccnc(Cl)c3)nc2c1	x	n	x	n
CC(C)NC(=O)c1cn2cc(-c3ccccc3)sc2n1	x	71µM	x	u
OC1CN(Cc2ccccc2)CCN(c2nc(-c3ccccc3)no2)C1 (stereo not drawn)	u	u	39.8µM	n
Cc1nn2c(c1-c1ccccc1-c1ccccc1)N(C(=O)COc1ccccc1)CCC2	n	u	n	u
O=C(c1ccc(Cn2cccn2)o1)N1CCCC2(CCC(=O)N(C3CC3)C2)C1 (stereo not drawn)	n	n	n	n
COc1ccnc(-c2nnc3ccc(NC4CCOCC4)nn23)c1	n	n	n	79µM
Cc1ccc(Cl)cc1NC(=O)Nc1cccc(-c2ccc(N3CCOCC3)nn2)c1	n	u	1µM	n
O=C(c1cc2n(n1)CC(c1ccc(Cl)cc1)OC2)N1CCN(c2ccc(F)cc2)CC1 (stereo not drawn)	u	40µM	n	u
Cc1ccc(Cn2c(C3CCN(C(=O)COc4cccc(C)c4)CC3)n[nH]c2=O)cc1	n	n	n	n
CC(=O)NC1CC2(CCN(C(=O)C3CCN(C)CC3)CC2)c2ccccc21 (stereo not drawn)	x	45µM	x	35µM
Cc1nn2c(c1-c1ccccc1C(C)C)N(C(=O)C1CCOCC1)CCC2	n	u	n	u
CCOC(=O)[C@@H]1CN(C(=O)OCC(C)C)[C@H]2c3ccc(OC)cc3O[C@@H]12	x	n	x	40µM
